Measured values from PubChem BioAssay AID1159580 (chemical genetic matrix, 2015).
In all, about 5,500 compounds went through this assay and about 2,000 (36%) were called active. Another 18% or so got no clear call; they are omitted. Rule as the data show it: active = normalized growth mostly below about 0.91 (no sharp cut-off); inconclusive = no clear call, values can overlap the other calls; inactive = mostly above about 0.92. Some of the results follow.

Experiment: chemical genetic growth profiling, strain panel (AID 1159580);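 also: tested at 20 µM; growth read once vehicle control cultures reached saturation at 30 °C; 1 = growth at the plate median or of vehicle wells; lower values mean less growth of the strain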
Conditions: growth OD

Measured: normalized growth

OCCN1C[C@@H](O)[C@@H](O)C(O)C1CO (stereo partly specified)
inactive: S. cerevisiae deletion strains, locus YKL009W, strain mrt4, hits give low values 1.01 | S. cerevisiae deletion strains, locus YKL068W, hits give low values 1.01 | S. cerevisiae deletion strains, locus YKL085W, strain MDH1 (second series), hits give low values 1 | S. cerevisiae deletion strains, locus YKL085W, strain MDH1, hits give low values 1 | S. cerevisiae deletion strains, locus YKL160W, strain elf1, hits give low values 1.01 | S. cerevisiae deletion strains, locus YKL190W, strain CNB1, hits give low values 1.02 | S. cerevisiae deletion strains, locus YKR001C, strain vps1, hits give low values 0.999 | S. cerevisiae deletion strains, locus YKR026C, strain gcn3, hits give low values 1.02 | S. cerevisiae deletion strains, locus YKR091W, strain srl3, hits give low values 1 | S. cerevisiae deletion strains, locus YLL001W, strain dnm1, hits give low values 1.02 | S. cerevisiae deletion strains, locus YLL026W, hits give low values 1.01 | S. cerevisiae deletion strains, locus YLL041C, strain sdh2, hits give low values 1 | S. cerevisiae deletion strains, locus YLR027C, strain aat2, hits give low values 0.992 | S. cerevisiae deletion strains, locus YLR039C, strain RIC1, hits give low values 0.958 | S. cerevisiae deletion strains, locus YLR058C, strain SHM2, hits give low values 1.02 | S. cerevisiae deletion strains, locus YLR102C, strain apc9, hits give low values 0.997 | S. cerevisiae deletion strains, locus YLR113W, strain HOG1, hits give low values 1.04 | S. cerevisiae deletion strains, locus YLR221C, strain rsa3, hits give low values 1.01 | S. cerevisiae deletion strains, locus YLR258W, strain gsy2, hits give low values 1 | S. cerevisiae deletion strains, locus YLR262C, strain YPT6 (second series), hits give low values 0.994 | S. cerevisiae deletion strains, locus YLR262C, strain YPT6, hits give low values 1 | S. cerevisiae deletion strains, locus YLR268W, strain sec22, hits give low values 1 | S. cerevisiae deletion strains, locus YLR320W, strain mms22, hits give low values 1.01 | S. cerevisiae deletion strains, locus YLR330W, strain CHS5, hits give low values 1.01 | S. cerevisiae deletion strains, locus YLR342W, strain FKS1 (second series), hits give low values 1.01 | S. cerevisiae deletion strains, locus YLR342W, strain FKS1, hits give low values 0.99 | S. cerevisiae deletion strains, locus YLR357W, strain rsc2, hits give low values 1 | S. cerevisiae deletion strains, locus YLR370C, strain arc18, hits give low values 1 | S. cerevisiae deletion strains, locus YLR371W, strain rom2, hits give low values 0.995 | S. cerevisiae deletion strains, locus YLR384C, strain iki3, hits give low values 1 | S. cerevisiae deletion strains, locus YLR418C, strain cdc73, hits give low values 0.977 | S. cerevisiae deletion strains, locus YML016C, strain PPZ1, hits give low values 1.01 | S. cerevisiae deletion strains, locus YML032C, strain rad52, hits give low values 1.01 | S. cerevisiae deletion strains, locus YML120C, strain ndi1, hits give low values 1.02 | S. cerevisiae deletion strains, locus YML124C, strain tub3, hits give low values 1.01 | S. cerevisiae deletion strains, locus YMR058W, strain fet3, hits give low values 1 | S. cerevisiae deletion strains, locus YMR078C, strain ctf18, hits give low values 1 | S. cerevisiae deletion strains, locus YMR125W, strain sto1, hits give low values 0.997 | S. cerevisiae deletion strains, locus YMR129W, hits give low values 0.997 | S. cerevisiae deletion strains, locus YMR205C, strain PFK2, hits give low values 1 | S. cerevisiae deletion strains, locus YMR223W, strain ubp8, hits give low values 1 | S. cerevisiae deletion strains, locus YMR231W, strain pep5, hits give low values 1 | S. cerevisiae deletion strains, locus YMR263W, strain SAP30, hits give low values 1.02 | S. cerevisiae deletion strains, locus YMR307W, strain GAS1, hits give low values 1.01 | S. cerevisiae deletion strains, locus YNL067W, strain RPL9B, hits give low values 1.02 | S. cerevisiae deletion strains, locus YNL071W, strain lat1, hits give low values 0.993 | S. cerevisiae deletion strains, locus YNL128W, strain TEP1, hits give low values 1.02 | S. cerevisiae deletion strains, locus YNL153C, strain GIM3, hits give low values 1.01 | S. cerevisiae deletion strains, locus YNL183C, strain NPR1, hits give low values 0.97 | S. cerevisiae deletion strains, locus YNL209W, strain ssb2, hits give low values 1 | S. cerevisiae deletion strains, locus YNL233W, strain BNI4, hits give low values 1.02 | S. cerevisiae deletion strains, locus YNL248C, strain rpa49, hits give low values 1.02 | S. cerevisiae deletion strains, locus YNL250W, strain rad50, hits give low values 1 | S. cerevisiae deletion strains, locus YNL271C, strain bni1, hits give low values 0.986 | S. cerevisiae deletion strains, locus YNL298W, strain CLA4, hits give low values 0.994 | S. cerevisiae deletion strains, locus YNL307C, strain MCK1, hits give low values 1.01 | S. cerevisiae deletion strains, locus YNL322C, strain KRE1 (second series), hits give low values 1.02 | S. cerevisiae deletion strains, locus YNL322C, strain KRE1, hits give low values 1.01 | S. cerevisiae deletion strains, locus YNR049C, strain mso1, hits give low values 1 | S. cerevisiae deletion strains, locus YNR052C, strain pop2, hits give low values 0.999 | S. cerevisiae deletion strains, locus YOL006C, strain TOP1, hits give low values 1.04 | S. cerevisiae deletion strains, locus YOL012C, strain htz1 1.11 | S. cerevisiae deletion strains, locus YOL147C, strain pex11, hits give low values 1 | S. cerevisiae deletion strains, locus YOR001W, strain rrp6, hits give low values 1 | S. cerevisiae deletion strains, locus YOR061W, strain CKA2, hits give low values 1.01 | S. cerevisiae deletion strains, locus YOR069W, strain VPS5, hits give low values 1.01 | S. cerevisiae deletion strains, locus YOR070C, strain gyp1, hits give low values 0.997 | S. cerevisiae deletion strains, locus YOR080W, strain dia2, hits give low values 1.01 | S. cerevisiae deletion strains, locus YOR083W, strain WHI5, hits give low values 1 | S. cerevisiae deletion strains, locus YOR106W, strain vam3, hits give low values 1.03 | S. cerevisiae deletion strains, locus YOR136W, strain idh2, hits give low values 0.998 | S. cerevisiae deletion strains, locus YOR144C, strain elg1, hits give low values 1 | S. cerevisiae deletion strains, locus YOR184W, strain ser1, hits give low values 1 | S. cerevisiae deletion strains, locus YOR231W, strain MKK1, hits give low values 1.01 | S. cerevisiae deletion strains, locus YOR265W, strain rbl2, hits give low values 0.988 | S. cerevisiae deletion strains, locus YOR270C, strain vph1, hits give low values 1.05 | S. cerevisiae deletion strains, locus YOR290C, strain snf2, hits give low values 1.01 | S. cerevisiae deletion strains, locus YOR316C, strain cot1, hits give low values 0.997 | S. cerevisiae deletion strains, locus YPL051W, strain arl3, hits give low values 1 | S. cerevisiae deletion strains, locus YPL055C, strain LGE1, hits give low values 1.05 | S. cerevisiae deletion strains, locus YPL078C, strain atp4, hits give low values 1.01 | S. cerevisiae deletion strains, locus YPL106C, strain sse1, hits give low values 1.03 | S. cerevisiae deletion strains, locus YPL240C, strain hsp82, hits give low values 1 | S. cerevisiae deletion strains, locus YPL241C, strain CIN2, hits give low values 1.01 | S. cerevisiae deletion strains, locus YPL256C, strain CLN2, hits give low values 1.02 | S. cerevisiae deletion strains, locus YPR119W, strain clb2, hits give low values 0.996 | S. cerevisiae deletion strains, locus YPR141C, strain kar3, hits give low values 1 | S. cerevisiae deletion strains, locus YPR163C, strain tif3, hits give low values 1 | S. cerevisiae deletion strains, locus YPR167C, strain met16, hits give low values 0.997 | S. cerevisiae deletion strains, strain wtn01, hits give low values 1 | S. cerevisiae strains, strain wild type, hits give low values 1.01
